What all share (assay): NCI-60 one-dose screen, 48 h (100 = growth as untreated, 0 = no growth, -100 = all killed)
Experiment [1] deals with NCI-H226 lung. Conditions: 10 µM.
Experiment [2] has as its system HOP-62 NSCLC. Conditions: 10 µM unless noted.
Experiment [3] deals with NCI-H460 lung. As to conditions: 10 µM unless noted.
Experiment [4] concerns HOP-92 NSCLC. Conditions: 10 µM unless noted.
For experiment [5], the system named is A549/ATCC NSCLC. Conditions: 10 µM unless noted.
Experiment [6] relates to 786-0 renal. As to conditions: 10 µM unless noted.
The subject of experiment [7] is COLO 205 colon. Conditions: 10 µM unless noted.
Experiment [8] has as its system NCI-H522 lung. As to conditions: 10 µM.
Experiment [9] has as its system NCI-H322M lung. As to conditions: 10 µM unless noted.

SMILES strings stand for the structures. About 83,000 compounds went through this panel and 20% of them were active in at least one assay; those are over-represented in the sample as a whole.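 Step 1: grow cells in 96-well plates. Step 2: add test compound at a single concentration. Step 3: incubate 48 h. Step 4: record percent growth.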 A number with no mark means an inactive call. Calls of active or inactive are those of the source. The calls were made as follows: active = growth percent below 10; inactive = the rest.

Regarding `CCCC1=NNC(=O)C1`, the growth in experiment [1] was 108%; in experiment [2] it was 99%; in [3], 109%; in [4] it was 90.7%; in experiment [5], 95.9%; in [6] it was 95.8%. In addition, in experiment [7], the growth was 99.3%.
As to `O=C1C2CC3C(CC2C(=O)[N]1[Sn]([c]1ccccc1)([c]1ccccc1)[c]1ccccc1)C1(Cl)C(Cl)=C(Cl)C3(Cl)C1(Cl)Cl` (stereo unspecified), the growth in experiment [1] is -43.5% (active); in experiment [3], -81.6% (active); in experiment [4], -96.1% (active); in [8], -94.2% (active); in experiment [5] it was -97.2% (active); in experiment [6], -86.2% (active). For the same molecule, the growth in [7] was -86.7% (active).
As for `Cc1nc2cc(Nc3nc(N4CCCCC4)nc(N4CCOCC4)n3)ccc2n1Cc1ccccc1`, the growth in experiment [1] is 28.4%; in [2], 44.5%; in experiment [3], 4.87% (active); in experiment [4] it was -28.2% (active); in experiment [8] it was 37.9%; in experiment [5], -0.889% (active). The growth in experiment [6] is 10.9%; in experiment [7], 41%.
Consider `C[C@@H](Oc1cc(-c2cnn(C3CC4(CNC4)C3)c2)cnc1N)c1c(Cl)ccc(F)c1Cl`, for which the growth is 72.1% in [9]; 49.9% in experiment [2]; 15.9% in experiment [3]; 0.0528% (active) in experiment [4]; 69.1% in experiment [8]; 19.6% in [5]. For the same molecule, the growth in experiment [6] was 53%; in experiment [7], 5.17% (active).
Consider `Cc1nn(-c2ccccc2)c2nc3nc4c(c(N)c3c(-c3ccc(Cl)cc3)c12)CCC4`, for which the growth in [1] was 94.1%; in [2], 101%; in [3] it was 72.7%; in experiment [8], 102%; in experiment [5] it was 84.8%; in experiment [6] it was 74%. For the same molecule, the growth in [7] is 67%.
Take `COc1cccc(OC(=O)c2ccccc2)c1OC(=O)c1ccccc1`: the growth was 109% in [1]; 61.7% in [2]; 81.6% in experiment [3]; 40% in [4]; 78% in [5]; 101% in experiment [6]. For the same molecule, the growth in experiment [7] was 108%.
In the case of `O=C(Nc1ccc(Cl)c(Cl)c1)OCn1ncc2ccc([N+](=O)[O-])cc21`, the growth is 81.3% in experiment [1]; 71.6% in [2]; 99.8% in [3]; 62.6% in experiment [4]; 82.8% in experiment [5]; 83.3% in experiment [6]. In addition, the growth in experiment [7] is 93.2%.
For the molecule `CC1(C)N=C(N)N=C(N)N1c1cccc(/C=C/C=C/c2cccc([N+](=O)[O-])c2)c1`, the growth is 76.9% in experiment [1]; 104% in [2]; 21.3% in experiment [3]; 27.6% in [8]; 28.2% in experiment [5]; 91.9% in experiment [6]. In addition, in experiment [7], the growth is 29.7%.
As to `Cc1nc2cc(Nc3nc(Nc4ccc(F)cc4)nc(N4CCCC4)n3)ccc2n1Cc1ccccc1`, the growth in experiment [1] is -17.1% (active); in experiment [2], -22.5% (active); in experiment [3], -30.4% (active); in experiment [4] it was -12.3% (active); in [8], -4.13% (active); in [5], -0.672% (active). Besides, the growth in [6] is -21.7% (active); in experiment [7], -72.6% (active).
Consider `COc1ncc(F)c(OC)n1`, for which the growth is 101% in experiment [1]; 94.3% in experiment [2]; 108% in experiment [3]; 87% in experiment [4]; 97.5% in experiment [8]; 99.8% in experiment [5]. Besides, the growth in [6] was 102%; in experiment [7] it was 110%.
For the molecule `FC(F)(F)c1cc(CNc2ncc(Br)c(Cl)n2)cc(C(F)(F)F)c1`, the growth in experiment [1] was 90.3%; in experiment [3] it was 107%; in experiment [4] it was 84.3%; in [8], 74.2%; in experiment [5], 101%; in experiment [6] it was 90.4%. The growth in experiment [7] was 98.4%.
As for `Cc1nc2cc(Nc3nc(Nc4ccc(F)cc4)nc(-c4cccs4)n3)ccc2n1Cc1ccccc1`, the growth in experiment [1] is 65%; in experiment [2] it was 92.3%; in [3], 39.6%; in experiment [4], 22%; in experiment [5], 43.1%; in [6], 37.5%. Besides, the growth in experiment [7] was 56.8%.
For the molecule `C(=C\c1ccccc1)/CN1CCN(C(c2ccccc2)c2ccccc2)CC1`, the growth in [1] was 86.3%; in [2], 99.6%; in experiment [3] it was 96.5%; in experiment [4] it was 62.5%; in experiment [5], 88.7%; in experiment [6], 95.3%. Further, the growth in experiment [7] was 101%.
For `Brc1ccc(SCN(CSc2ccc(Br)cc2)Cc2ccccc2)cc1`, the growth in experiment [1] was 76.6%; in experiment [2], 120%; in experiment [3], 63.1%; in [5], 45.8%; in [6] it was 60.8%; in [7], 108%.

For the origin of these results see PubChem BioAssay (NCI).
